Measured values published in PubChem BioAssay (Tox21).
Records with an inconclusive call do not appear. The source made the active and inactive calls. Unless noted, calls follow the shape of the dose curve; as a rule, active = well fitted curve in the direction sought with a large enough effect in the repeat runs; inconclusive = weak or mixed curves; inactive = no such curve, though single readings can be large; an effect the other way counts as inactive or inconclusive.

Key:
[1] = qHTS assay to identify aromatase inhibitors - cell viability counter screen (AID 743084); conditions: MCF-7 aro ERE viability, CellTiter-Fluor, 24 h; series mostly up to 70.3 µM;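 also: cells stimulated with testosterone during compound exposure; nearly all actives have a fitted effect of over 55% in size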
[2] = biological target: Aryl hydrocarbon receptor (Homo sapiens) (UniProt P35869); assay: qHTS assay to identify small molecule that activate the aryl hydrocarbon receptor (AhR) signaling pathway (AID 743085); conditions: HepG2 AhR-luc (HG2L7.5c1), luciferase, 24 h; series mostly up to 70.3 µM;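 also: HG2L7.5c1 human HepG2 liver cells with stably integrated DRE-driven firefly reporter; nearly all actives have a fitted effect of over 15% in size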
Chain of Aryl hydrocarbon receptor (Homo sapiens) (P35869 whole entry, looked up): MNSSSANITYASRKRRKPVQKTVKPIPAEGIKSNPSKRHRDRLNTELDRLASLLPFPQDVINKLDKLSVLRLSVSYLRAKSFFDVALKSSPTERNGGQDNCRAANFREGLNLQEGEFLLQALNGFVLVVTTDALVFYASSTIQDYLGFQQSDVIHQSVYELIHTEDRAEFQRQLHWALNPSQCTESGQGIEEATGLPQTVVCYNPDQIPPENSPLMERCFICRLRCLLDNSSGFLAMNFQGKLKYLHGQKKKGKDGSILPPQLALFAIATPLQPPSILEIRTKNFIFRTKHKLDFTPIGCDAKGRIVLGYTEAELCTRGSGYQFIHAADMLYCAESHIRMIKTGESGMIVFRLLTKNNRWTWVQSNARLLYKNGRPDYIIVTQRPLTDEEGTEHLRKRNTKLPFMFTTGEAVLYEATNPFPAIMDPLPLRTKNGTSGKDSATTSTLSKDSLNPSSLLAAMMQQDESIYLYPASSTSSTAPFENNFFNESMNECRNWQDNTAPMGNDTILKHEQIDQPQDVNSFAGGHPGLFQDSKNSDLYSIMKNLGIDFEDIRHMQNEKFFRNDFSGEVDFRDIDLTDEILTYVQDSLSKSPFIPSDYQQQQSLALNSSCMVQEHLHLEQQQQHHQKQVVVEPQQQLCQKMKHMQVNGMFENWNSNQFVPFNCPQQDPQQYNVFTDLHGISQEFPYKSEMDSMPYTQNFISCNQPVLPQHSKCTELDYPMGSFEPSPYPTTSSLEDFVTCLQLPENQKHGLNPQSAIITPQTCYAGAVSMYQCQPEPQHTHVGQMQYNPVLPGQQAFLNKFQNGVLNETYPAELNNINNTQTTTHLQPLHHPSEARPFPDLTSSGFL
Method in brief: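 Reporter assay in engineered HepG2 line HG2L7.5c1, whose plasmid carries twenty dioxin responsive elements upstream of firefly luciferase. Treatment lasted 24 h at 37C; ONE-Glo luminescence gauged induction.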

[3] = qHTS assay to identify small molecule that activate the aryl hydrocarbon receptor (AhR) signaling pathway - cell viability counter screen (AID 743086); conditions: HepG2-AhR-luc viability, CellTiter-Fluor, 24 h; series mostly up to 70.3 µM;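 also: HepG2 liver cells carrying the AhR DRE luciferase reporter; nearly all actives have a fitted effect of over 45% in size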
Method in brief: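 HepG2-AhR-luc (HG2L7.5c1) cells, 4000/well, were preincubated 5 h at 37C, exposed to compound in qHTS format for 24 hr at 37C, then given CellTiter-Fluor for 30 min; viability was read as fluorescence in the reporter wells.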

[4] = biological target: Peroxisome proliferator-activated receptor gamma (Homo sapiens) (UniProt P37231); assay: qHTS assay to identify small molecule agonists of the peroxisome proliferator-activated receptor gamma (PPARg) signaling pathway (AID 743094; active = well fitted activation curve with a large enough effect in the signal ratio in the repeat runs, not every such curve was filed as active; the % refers to the signal ratio); conditions: HEK293H PPARg-UAS-bla, beta-lactamase FRET ratio, 17 h; series mostly up to 57 µM
Chain of Peroxisome proliferator-activated receptor gamma (Homo sapiens) (P37231 whole entry, looked up): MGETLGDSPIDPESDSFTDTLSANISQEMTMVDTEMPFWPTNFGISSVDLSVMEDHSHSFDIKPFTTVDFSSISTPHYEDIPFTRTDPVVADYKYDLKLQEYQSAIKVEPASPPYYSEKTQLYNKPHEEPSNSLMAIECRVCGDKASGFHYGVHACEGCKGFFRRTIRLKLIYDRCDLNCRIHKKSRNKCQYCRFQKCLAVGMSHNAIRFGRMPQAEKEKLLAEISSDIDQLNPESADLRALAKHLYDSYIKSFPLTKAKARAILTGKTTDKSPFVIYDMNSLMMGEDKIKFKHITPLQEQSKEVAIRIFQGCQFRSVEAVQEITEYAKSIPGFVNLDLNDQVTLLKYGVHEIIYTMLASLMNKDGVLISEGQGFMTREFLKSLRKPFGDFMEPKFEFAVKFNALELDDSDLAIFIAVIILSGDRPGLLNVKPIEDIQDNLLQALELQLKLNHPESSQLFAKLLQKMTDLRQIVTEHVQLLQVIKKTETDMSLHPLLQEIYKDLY
Method in brief: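 Stably transfected HEK293H cells (GeneBLAzer PPARg UAS-bla) were incubated with test substances for 17 h at 37C after a 5 h pre-incubation; beta-lactamase activity was then detected by FRET substrate fluorescence.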

[5] = qHTS assay for small molecule agonists of the antioxidant response element (ARE) signaling pathway (AID 743202; active = well fitted activation curve with a large enough effect in the signal ratio in the repeat runs, not every such curve was filed as active; the % refers to the signal ratio); conditions: HepG2 ARE-bla reporter, beta-lactamase FRET, 16 h; series mostly up to 73.3 µM
Method in brief: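 Compounds delivered in DMSO to ARE-bla HepG2 cells (2,000 cells/well, pre-incubated 5 h) and left 16 h at 37 C. LiveBLAzer B/G FRET substrate then added for 2 h at RT before fluorescence reading.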

[6] = qHTS assay for small molecule activators of the heat shock response signaling pathway - cell viability counter screen (AID 743209); conditions: HSE-bla HeLa viability, CellTiter-Glo luminescence, 5 h; series mostly up to 62.6 µM; also: nearly all actives have a fitted effect of over 50% in size
Method in brief: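 Quantitative HTS format, Tox21 10K library. HeLa cells carrying an HSE-driven beta-lactamase reporter were treated 5 h at 37 C, then assessed for viability by CellTiter-Glo luminescence.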

[7] = qHTS assay for small molecule activators of the heat shock response signaling pathway (AID 743210; active = well fitted activation curve with a large enough effect in the signal ratio in the repeat runs, with a control signal flat, not every such curve was filed as active; the % refers to the signal ratio;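 also: HeLa cells with beta-lactamase reporter driven by heat shock elements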); conditions: HeLa HSE-bla reporter, beta-lactamase ratio, 5 h; series mostly up to 62.6 µM
Method in brief: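 Reporter gene assay: HeLa cells stably bearing an HSE-bla construct, compound treatment 5 h at 37 C, LiveBLAzer substrate 2.5 h at RT, fluorescence intensity.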

[8] = qHTS assay to identify small molecule antagonists of the peroxisome proliferator-activated receptor gamma (PPARg) signaling pathway - cell viability counter screen (AID 743194); conditions: PPARg-bla HEK293H viability, CellTiter-Glo luminescence, 17 h; Potency: co-treated with 50 nM rosiglitazone unless noted; series mostly up to 62.6 µM; also: nearly all actives have a fitted effect of over 55% in size
Method in brief: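 PPARg-UAS-bla HEK293H cells were plated, rested 5 h at 37 C, then treated with compounds plus rosiglitazone (50 nM final) for 17 h at 37 C; viability was then read by CellTiter-Glo luminescence after 30 min at room temperature.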

[9] = qHTS assay for small molecule agonists of the antioxidant response element (ARE) signaling pathway - cell viability counter screen (AID 743203; calls by dose curve; also: nearly all actives have a fitted effect of over 55% in size); conditions: ARE-bla HepG2 viability, CellTiter-Glo luminescence, 16 h; series mostly up to 73.3 µM
Method in brief: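 Cells (ARE-bla HepG2, 2,000/well) receive DMSO-dissolved compounds after a 5 hrs rest. Plates incubate 16 hrs at 37C/5% CO2. CellTiter-Glo luminescence is then recorded after 30 min at room temperature.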

Measured: Potency

C=CC(C)(C)C
inactive: [1] | [2] | [3] | [4] | [5] | [6] | [7]

CCOC(=O)CC(=O)OCC
inactive: [3] | [8] | [5] | [6] | [7]

CCn1cc(C(=O)O)c(=O)c2cc3c(cc21)OCO3
inactive: [1] | [2] | [3] | [8] | [5] | [9] | [6] | [7]

CCCCCCCCC(=O)O
inactive: [1] | [2] | [3] | [8] | [5] | [6] | [7]
